# The sample as a whole holds a higher share of the strongest signals than the screen did.
# B1: SHCBP1-GST (Homo sapiens), Q8NEM2 (protein)
# chain: MADGSLTGGGLEAAAMAPERMGWAVEQELASLEKGLFQDEDSCSDCSYRDKPGSSLQSFMPEGKTFFPEIFQTNQLLFYERFRAYQDYILADCKASEVQEFTAEFLEKVLEPSGWRAVWHTNVFKVLVEITDVDFAALKAVVRLAEPYLCDSQVSTFTMECMKELLDLKEHRLPLQELWVVFDDSGVFDQTALAIEHVRFFYQNIWRSWDEEEEDEYDYFVRCVEPRLRLHYDILEDRVPSGLIVDYHNLLSQCEESYRKFLNLRSSLSNCNSDSEQENISMVEGLKLYSEMEQLKQKLKLIENPLLRYVFGYQKNSNIQAKGVRSSGQKITHVVSSTMMAGLLRSLLTDRLCQEPGEEEREIQFHSDPLSAINACFEGDTVIVCPGHYVVHGTFSIADSIELEGYGLPDDIVIEKRGKGDTFVDCTGADIKISGIKFVQHDAVEGILIVHRGKTTLENCVLQCETTGVTVRTSAEFLMKNSDLYGAKGAGIEIYPGSQCTLSDNGIHHCKEGILIKDFLDEHYDIPKISMVNNIIHNNEGYGVVLVKPTIFSDLQENAEDGTEENKALKIQTSGEPDVAERVDLEELIECATGKMELCARTDPSEQVEGNCEIVNELIAASTQKGQIKKKRLSELGITQADDNLMSQEMFVGIVGNQFKWNGKGSFGTFLF
# Key:
# Assay in all cases: glycan array binding signal (z-score within array); higher = stronger binding
# Conditions in all cases: glycan notation: IUPAC condensed, linker removed
# [1] = target: Gal(b1-4)GlcNAc(b1-2)[Gal(b1-4)GlcNAc(b1-4)]Man(a1-3)[GlcNAc(b1-4)][Gal(b1-4)GlcNAc(b1-2)Man(a1-6)]Man(b1-4)GlcNAc(b1-4)GlcNAc
# Procedure, shortened: (§1)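 Arrays were curated from the Consortium for Functional Glycomics database, 3228 in total, and kept only where the protein sequence was available. Binding is expressed as a within-array Z-score. This score was averaged across arrays of the same protein sequence at different concentrations or buffers and across linkers, and negative values can be read as non-binding.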
# [2] = target: Gal(b1-4)GlcNAc(b1-2)[Gal(b1-4)GlcNAc(b1-6)]Man(a1-6)[Gal(b1-4)GlcNAc(b1-2)Man(a1-3)]Man(b1-4)GlcNAc(b1-4)[Fuc(a1-6)]GlcNAc
# Procedure, shortened: as §1
# [3] = target: Gal(b1-4)GlcNAc(b1-2)[Gal(b1-4)GlcNAc(b1-6)]Man(a1-6)[GlcNAc(b1-4)][Gal(b1-4)GlcNAc(b1-2)[Gal(b1-4)GlcNAc(b1-4)]Man(a1-3)]Man(b1-4)GlcNAc(b1-4)[Fuc(a1-6)]GlcNAc
# Procedure, shortened: as §1
# [4] = target: Gal(b1-4)GlcNAc(b1-3)Gal(b1-3)GalNAc
# Procedure, shortened: as §1
# [5] = target: Gal(b1-4)GlcNAc(b1-3)Gal(b1-4)GlcNAc(b1-2)Man(a1-3)[Gal(b1-4)GlcNAc(b1-3)Gal(b1-4)GlcNAc(b1-2)Man(a1-6)]Man(b1-4)GlcNAc(b1-4)[Fuc(a1-6)]GlcNAc
# Procedure, shortened: as §1
# [6] = target: Gal(b1-4)GlcNAc(b1-3)Gal(b1-4)GlcNAc(b1-2)[Gal(b1-4)GlcNAc(b1-3)Gal(b1-4)GlcNAc(b1-6)]Man(a1-6)[Gal(b1-4)GlcNAc(b1-3)Gal(b1-4)GlcNAc(b1-2)Man(a1-3)]Man(b1-4)GlcNAc(b1-4)[Fuc(a1-6)]GlcNAc
# Procedure, shortened: as §1
# [7] = target: Gal(b1-4)GlcNAc(b1-3)Gal(b1-4)GlcNAc(b1-3)Gal(b1-4)GlcNAc(b1-3)Gal(b1-4)GlcNAc(b1-2)Man(a1-3)[Gal(b1-4)GlcNAc(b1-3)Gal(b1-4)GlcNAc(b1-3)Gal(b1-4)GlcNAc(b1-3)Gal(b1-4)GlcNAc(b1-2)Man(a1-6)]Man(b1-4)GlcNAc(b1-4)[Fuc(a1-6)]GlcNAc
# Procedure, shortened: as §1
# [8] = target: Gal(b1-4)GlcNAc(b1-3)Gal(b1-4)GlcNAc(b1-3)Gal(b1-4)GlcNAc(b1-3)Gal(b1-4)GlcNAc(b1-2)[Gal(b1-4)GlcNAc(b1-3)Gal(b1-4)GlcNAc(b1-3)Gal(b1-4)GlcNAc(b1-3)Gal(b1-4)GlcNAc(b1-6)]Man(a1-6)[Gal(b1-4)GlcNAc(b1-3)Gal(b1-4)GlcNAc(b1-3)Gal(b1-4)GlcNAc(b1-3)Gal(b1-4)GlcNAc(b1-2)Man(a1-3)]Man(b1-4)GlcNAc(b1-4)[Fuc(a1-6)]GlcNAc
# Procedure, shortened: as §1
# Gal3S(b1-3)GalNAc = target: Gal3S(b1-3)GalNAc
# Procedure, shortened: as §1
# [9] = target: Gal3S(b1-4)[Fuc(a1-3)]GlcNAc6S
# Procedure, shortened: as §1
# Gal6P(b1-4)GlcNAc = target: Gal6P(b1-4)GlcNAc
# Procedure, shortened: as §1
# GalNAc(a1-3)GalNAc = target: GalNAc(a1-3)GalNAc
# Procedure, shortened: as §1
# GalNAc(b1-4)GlcNAc = target: GalNAc(b1-4)GlcNAc
# Procedure, shortened: as §1
# [10] = target: GalNAc(b1-4)GlcNAc(b1-2)Man(a1-3)[GalNAc(b1-4)GlcNAc(b1-2)Man(a1-6)]Man(b1-4)GlcNAc(b1-4)GlcNAc
# Procedure, shortened: as §1
# GalNAc(b1-4)GlcNAc6S = target: GalNAc(b1-4)GlcNAc6S
# Procedure, shortened: as §1
# [11] = target: GlcNAc(a1-4)Gal(b1-4)GlcNAc(b1-3)Gal(b1-4)[Fuc(a1-3)]GlcNAc(b1-3)Gal(b1-4)[Fuc(a1-3)]GlcNAc
# Procedure, shortened: as §1
# [12] = target: GlcNAc(b1-3)Gal(b1-4)GlcNAc(b1-6)[GlcNAc(b1-3)]Gal(b1-4)GlcNAc
# Procedure, shortened: as §1
# GlcNAc(b1-3)Man = target: GlcNAc(b1-3)Man
# Procedure, shortened: as §1
# [13] = target: Neu5Ac(a2-3)Gal(b1-3)GalNAc(b1-4)[Neu5Ac(a2-3)]Gal(b1-4)Glc
# Procedure, shortened: as §1
# [14] = target: Neu5Ac(a2-3)Gal(b1-3)GlcNAc(b1-2)Man(a1-3)[Neu5Ac(a2-3)Gal(b1-3)GlcNAc(b1-2)Man(a1-6)]Man(b1-4)GlcNAc(b1-4)GlcNAc
# Procedure, shortened: as §1
# [15] = target: Neu5Ac(a2-3)Gal(b1-4)GlcNAc(b1-3)Gal(b1-4)GlcNAc(b1-6)[Gal(b1-3)]GalNAc
# Procedure, shortened: as §1
# [16] = target: Neu5Ac(a2-3)Gal(b1-4)[Fuc(a1-3)]GlcNAc(b1-3)Gal
# Procedure, shortened: as §1
# [17] = target: Neu5Ac(a2-6)Gal(b1-4)GlcNAc(b1-3)Gal(b1-4)GlcNAc
# Procedure, shortened: as §1
# [18] = target: Neu5Ac(a2-6)Gal(b1-4)GlcNAc(b1-3)Gal(b1-4)GlcNAc(b1-3)Gal(b1-4)GlcNAc(b1-2)Man(a1-3)[Neu5Ac(a2-6)Gal(b1-4)GlcNAc(b1-3)Gal(b1-4)GlcNAc(b1-3)Gal(b1-4)GlcNAc(b1-2)Man(a1-6)]GalNAc
# Procedure, shortened: as §1
# [19] = target: Neu5Ac(a2-6)Gal(b1-4)GlcNAc(b1-3)GalNAc
# Procedure, shortened: as §1
# [20] = target: Neu5Ac(a2-6)Gal(b1-4)GlcNAc(b1-6)GalNAc
# Procedure, shortened: as §1
# [21] = target: Neu5Ac(a2-8)Neu5Ac(a2-3)[GalNAc(b1-4)]Gal(b1-4)Glc
# Procedure, shortened: as §1
# [22] = target: Neu5Ac(a2-8)Neu5Ac(a2-8)Neu5Ac(a2-8)Neu5Ac(a2-3)[GalNAc(b1-4)]Gal(b1-4)Glc
# Procedure, shortened: as §1
# [23] = target: Neu5Gc(a2-3)Gal(b1-3)[Fuc(a1-4)]GlcNAc
# Procedure, shortened: as §1
binder,measurement,setting,value
B1,glycan array binding signal (z-score),[1],0.176
same,glycan array binding signal (z-score),[2],5.01
same,glycan array binding signal (z-score),[3],-0.032
same,glycan array binding signal (z-score),[4],-0.645
same,glycan array binding signal (z-score),[5],0.801
same,glycan array binding signal (z-score),[6],2.1
same,glycan array binding signal (z-score),[7],3.03
same,glycan array binding signal (z-score),[8],0.056
same,glycan array binding signal (z-score),Gal3S(b1-3)GalNAc,-0.165
same,glycan array binding signal (z-score),[9],-0.428
same,glycan array binding signal (z-score),Gal6P(b1-4)GlcNAc,-0.929
same,glycan array binding signal (z-score),GalNAc(a1-3)GalNAc,-0.406
same,glycan array binding signal (z-score),GalNAc(b1-4)GlcNAc,-0.137
same,glycan array binding signal (z-score),[10],2.96
same,glycan array binding signal (z-score),GalNAc(b1-4)GlcNAc6S,-0.496
same,glycan array binding signal (z-score),[11],2.67
same,glycan array binding signal (z-score),[12],-0.274
same,glycan array binding signal (z-score),GlcNAc(b1-3)Man,-0.054
same,glycan array binding signal (z-score),[13],0.166
same,glycan array binding signal (z-score),[14],-0.428
same,glycan array binding signal (z-score),[15],-0.09
same,glycan array binding signal (z-score),[16],-0.924
same,glycan array binding signal (z-score),[17],-1.12
same,glycan array binding signal (z-score),[18],2.65
same,glycan array binding signal (z-score),[19],2.41
same,glycan array binding signal (z-score),[20],-0.322
same,glycan array binding signal (z-score),[21],-0.847
same,glycan array binding signal (z-score),[22],0.231
same,glycan array binding signal (z-score),[23],0.247
